Measured values from PubChem BioAssay (Tox21).
“And” between values parts separate entries of the source, which are not always exact repeats. Equal values may be shown once. Results filed as inconclusive are left out. A call without a number means that no potency is given here. More than one record can exist for a structure, and the calls need not agree. The source made the active and inactive calls. Unless noted, the call rests on the fitted dose curve.

Columns and labels:
[1] = Nuclear factor erythroid 2-related factor 2/antioxidant responsive element (Nrf2/ARE) small molecule agonists: qHTS cell viability counter screen in human keratinocytes (AID 1919968; active means well fitted curve in the direction sought with a large enough effect in the repeat runs; an effect the other way counts as inactive or inconclusive; further: nearly all actives have a fitted effect of over 55% in size)
In short: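 KeratinoSens cells (HaCaT keratinocytes stably carrying an ARE-luciferase reporter) were seeded at 1,500 cells/well and rested 5 h at 37 C/5% CO2. They were then exposed to compounds in DMSO for 23 h. Viability was read by CellTiter-Fluor fluorescence after 1 h.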

[2] = Nuclear factor erythroid 2-related factor 2/antioxidant responsive element (Nrf2/ARE) small molecule agonists: luciferase reporter gene qHTS assay in human keratinocytes (AID 1919969); further: nearly all actives have a fitted effect of over 35% in size; further: potency means the concentration at half of the fitted maximal effect
[3] = molecular target: Gonadotropin-releasing hormone receptor (Homo sapiens) (UniProt P30968); assay: Human gonadotropin-releasing hormone receptor (GnRHR) small molecule agonists, calcium flux assay in GnRHR-HEK293 cells (AID 1920063); further: nearly all actives have a fitted effect of over 35% in size
Gonadotropin-releasing hormone receptor (Homo sapiens), sequence (P30968 whole entry, looked up): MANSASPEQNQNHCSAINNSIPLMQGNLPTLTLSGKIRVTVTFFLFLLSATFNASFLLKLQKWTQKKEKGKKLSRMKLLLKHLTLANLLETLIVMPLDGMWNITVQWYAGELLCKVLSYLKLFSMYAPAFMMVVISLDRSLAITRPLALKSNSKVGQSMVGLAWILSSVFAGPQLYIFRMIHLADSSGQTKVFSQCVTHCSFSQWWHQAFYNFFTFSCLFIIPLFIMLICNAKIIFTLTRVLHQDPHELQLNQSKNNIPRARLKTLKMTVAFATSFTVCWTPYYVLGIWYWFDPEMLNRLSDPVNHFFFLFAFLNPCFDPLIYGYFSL
In short: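 HEK293 cells stably expressing human GnRHR were plated 18 h at 37 °C, loaded with calcium dye 1 h at 37 °C, then given compound in agonist mode; fluorescence (Ex/Em 480/540) read kinetically for 3 min at 1 s intervals.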

[4] = molecular target: KiSS-1 receptor (Homo sapiens) (UniProt Q969F8); assay: Human kisspeptin (KISS1R) small molecule agonists, calcium flux assay in KISS1R-HEK293 cells (AID 1920064; active means well fitted curve in the direction sought with a large enough effect in the repeat runs; an effect the other way counts as inactive or inconclusive)
KiSS-1 receptor (Homo sapiens), sequence (Q969F8 whole entry, looked up): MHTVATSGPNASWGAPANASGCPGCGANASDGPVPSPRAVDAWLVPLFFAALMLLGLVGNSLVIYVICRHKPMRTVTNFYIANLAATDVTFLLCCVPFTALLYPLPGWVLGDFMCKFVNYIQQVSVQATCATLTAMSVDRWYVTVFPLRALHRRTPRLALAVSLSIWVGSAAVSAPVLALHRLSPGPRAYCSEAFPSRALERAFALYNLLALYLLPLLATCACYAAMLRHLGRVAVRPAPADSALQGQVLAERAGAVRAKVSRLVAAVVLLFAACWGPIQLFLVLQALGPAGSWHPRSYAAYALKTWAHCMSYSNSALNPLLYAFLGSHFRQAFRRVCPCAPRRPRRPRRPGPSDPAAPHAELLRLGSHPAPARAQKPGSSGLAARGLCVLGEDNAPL
In short: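 HEK293 cells stably expressing human KISS1R were plated 18 h at 37 °C, loaded with calcium dye for 1 h at 37 °C, then given compound by pin tool. Fluorescence (Ex/Em 480/540) was read kinetically for 3 min.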

[5] = G protein-coupled receptor (GPCR) small molecule agonists, calcium flux assay: HEK293 wild type cell line counter screen (AID 1920065)
In short: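 Cells were plated and cultured 18 h at 37 C/5% CO2, then loaded with calcium dye for 1 h at 37 C. Compounds in DMSO were pin-transferred in agonist mode, and fluorescence (Ex/Em 480/540) was read kinetically for 3 min at 1 s intervals.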

[6] = p53 small molecule agonists, cell-based qHTS assay with human liver microsomes (AID 1963577);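 further: p53 response element beta-lactamase reporter cells with liver microsomes plus NADPH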
In short: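 HLM-supplemented p53RE-bla reporter assay: 16 h compound exposure at 37 C, microsomes and NADPH each 0.5 mg/mL final, read by fluorescence intensity.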

[7] = p53 small molecule agonists, cell-based qHTS assay with rat liver microsomes (AID 1963578)
In short: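 Quantitative HTS of the Tox21 10K library: p53RE-bla cells, rat liver microsomes plus NADPH at 0.5 mg/mL final each, 16 h at 37 C, beta-lactamase fluorescence detection.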

[8] = p53 small molecule agonists, cell-based qHTS assay with human liver microsomes: qHTS cell viability counter screen (AID 1963579); further: nearly all actives have a fitted effect of over 45% in size
In short: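 Viability of p53RE-bla cells is measured as CellTiter-Glo luminescence following a 16 h, 37 C incubation with compound, liver microsomes from human donors and NADPH.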

[9] = p53 small molecule agonists, cell-based qHTS assay with rat liver microsomes: qHTS cell viability counter screen (AID 1963580); further: nearly all actives have a fitted effect of over 45% in size
In short: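 In HCT-116 cells carrying a p53 response element-bla reporter, compounds were metabolically activated in situ by rat liver microsomes with NADPH over 16 h. Cell ATP content then served as the cytotoxicity measure.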

[10] = p53 small molecule agonists, cell-based qHTS assay: qHTS cell viability counter screen (AID 1963581); further: nearly all actives have a fitted effect of over 45% in size
In short: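 p53RE-bla HCT-116 cells were exposed to compounds for 16 h at 37 C; after the beta-lactamase FRET read in the same wells, CellTiter-Glo was added and luminescence (intracellular ATP) read after 30 min at room temperature.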

[11] = p53 small molecule agonists, cell-based qHTS assay (AID 1963582; active means well fitted activation curve with a large enough effect in the signal ratio in the repeat runs, not every such curve was filed as active; the % refers to the signal ratio)
In short: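 p53RE-bla beta-lactamase reporter cells rested 5 h at 37 C/5% CO2, then received compounds in DMSO by pin transfer and were incubated 16 h at 37 C. LiveBLAzer B/G FRET substrate was loaded for 2 h at room temperature before fluorescence reading.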

[12] = molecular target: 5-hydroxytryptamine receptor 2A (Homo sapiens) (UniProt P28223); assay: 5-hydroxytryptamine receptor 2A (HTR2A) small molecule agonists, cell-based qHTS assay (AID 1963587); further: nearly all actives have a fitted effect of over 30% in size
5-hydroxytryptamine receptor 2A (Homo sapiens), sequence (P28223 whole entry, looked up): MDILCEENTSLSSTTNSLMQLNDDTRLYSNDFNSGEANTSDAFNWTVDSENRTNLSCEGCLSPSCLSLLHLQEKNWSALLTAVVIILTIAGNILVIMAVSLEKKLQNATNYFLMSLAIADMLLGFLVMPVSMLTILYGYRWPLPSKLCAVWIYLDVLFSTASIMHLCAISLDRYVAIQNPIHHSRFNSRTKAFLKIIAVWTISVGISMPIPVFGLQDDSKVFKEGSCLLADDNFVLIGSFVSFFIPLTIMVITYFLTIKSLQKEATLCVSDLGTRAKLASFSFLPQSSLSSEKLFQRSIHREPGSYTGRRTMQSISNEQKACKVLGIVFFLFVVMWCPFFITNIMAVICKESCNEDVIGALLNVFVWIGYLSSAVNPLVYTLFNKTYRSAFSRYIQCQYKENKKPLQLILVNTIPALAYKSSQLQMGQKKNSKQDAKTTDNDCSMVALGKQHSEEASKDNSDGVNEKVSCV
In short: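 HTR2A-CHO cells, plated 18 h at 37 C/5% CO2, dye-loaded 1 h at 37 C; compounds in DMSO added by pin tool (agonist mode). Intracellular calcium flux read as kinetic fluorescence on FDSS over 2 min at 1 s intervals.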

[13] = molecular target: Muscarinic acetylcholine receptor M1 (Homo sapiens) (UniProt P11229); assay: Cholinergic receptor muscarinic 1 (CHRM1) small molecule antagonists, cell-based qHTS assay (AID 1963588); further: nearly all actives have a fitted effect of over 40% in size
Muscarinic acetylcholine receptor M1 (Homo sapiens), sequence (P11229 whole entry, looked up): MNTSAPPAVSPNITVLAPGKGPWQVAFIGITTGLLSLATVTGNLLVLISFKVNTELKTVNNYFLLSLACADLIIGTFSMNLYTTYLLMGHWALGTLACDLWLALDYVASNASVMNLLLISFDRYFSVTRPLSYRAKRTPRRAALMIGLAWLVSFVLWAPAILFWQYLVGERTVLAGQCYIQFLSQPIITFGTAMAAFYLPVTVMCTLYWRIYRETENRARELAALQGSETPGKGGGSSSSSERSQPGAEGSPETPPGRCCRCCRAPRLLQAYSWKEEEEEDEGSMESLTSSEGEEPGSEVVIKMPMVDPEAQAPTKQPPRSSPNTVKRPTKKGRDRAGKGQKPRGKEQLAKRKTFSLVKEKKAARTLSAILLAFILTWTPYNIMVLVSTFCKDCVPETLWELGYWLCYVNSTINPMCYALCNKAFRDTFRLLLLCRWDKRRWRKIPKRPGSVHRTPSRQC
In short: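 CHRM1-CHO calcium-flux assay, antagonist mode. Cells were seeded 18 h, dye-loaded 1 h at 37 C and given compound for 5 min at RT, then acetylcholine was added at 50nM. FDSS fluorescence was read 3 min; 15 concentrations, three runs.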

[14] = molecular target: Muscarinic acetylcholine receptor M1 (Homo sapiens) (UniProt P11229); assay: Cholinergic receptor muscarinic 1 (CHRM1) small molecule agonists, cell-based qHTS assay (AID 1963589); further: nearly all actives have a fitted effect of over 35% in size
In short: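 CHO cells stably expressing human CHRM1, seeded 18 h at 37 C/5% CO2, dye-loaded 1 h at 37 C, then given compound in agonist mode; intracellular calcium fluorescence read kinetically at 1 s intervals. Fifteen concentrations, three independent runs.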

[15] = molecular target: Beta-2 adrenergic receptor (Homo sapiens) (UniProt P07550); assay: Adrenergic beta2 receptor (ADRB2) small molecule antagonists, cell-based qHTS assay (AID 1963592); further: series mostly up to about 92 µM; nearly all actives have a fitted effect of over 50% in size
Beta-2 adrenergic receptor (Homo sapiens), sequence (P07550 whole entry, looked up): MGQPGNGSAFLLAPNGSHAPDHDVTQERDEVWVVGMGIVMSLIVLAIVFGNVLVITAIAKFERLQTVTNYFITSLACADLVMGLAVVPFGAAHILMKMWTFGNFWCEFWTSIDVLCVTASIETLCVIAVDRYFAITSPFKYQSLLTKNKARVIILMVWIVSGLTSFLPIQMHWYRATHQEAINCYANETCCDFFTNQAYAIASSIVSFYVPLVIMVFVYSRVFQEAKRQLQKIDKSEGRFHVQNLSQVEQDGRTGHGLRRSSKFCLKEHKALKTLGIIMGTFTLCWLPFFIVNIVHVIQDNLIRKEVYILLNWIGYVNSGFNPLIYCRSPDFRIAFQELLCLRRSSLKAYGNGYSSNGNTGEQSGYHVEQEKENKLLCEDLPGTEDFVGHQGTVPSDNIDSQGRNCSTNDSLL
In short: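 Cells (CHO, stable ADRB2 overexpression) incubated 18-20hr at 37C; compounds added from DMSO; agonist mix (1nM isoproterenol, 100uM IBMX, 25uM Ro-20-1724) added; 0.5hr RT; d2-cAMP and anti-cAMP-cryptate added; 1hr RT; 665/615 nm read.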

[16] = molecular target: Beta-2 adrenergic receptor (Homo sapiens) (UniProt P07550); assay: Adrenergic beta2 receptor (ADRB2) small molecule agonists, cell-based qHTS assay (AID 1963593);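 further: CHO cells stably overexpressing human ADRB2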
In short: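 CHO cells stably over-expressing ADRB2 were plated overnight at 37C, then dosed with compounds plus a stimulation mix containing 100uM IBMX and 25uM Ro-20-1724 for 0.5hr at room temperature. cAMP was measured by HTRF competition, 1hr.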

[17] = molecular target: D(2) dopamine receptor (Homo sapiens) (UniProt P14416); assay: Dopamine D2 receptor (DRD2) small molecule agonists, cell-based qHTS assay (AID 1963594); further: nearly all actives have a fitted effect of over 35% in size
D(2) dopamine receptor (Homo sapiens), sequence (P14416 whole entry, looked up): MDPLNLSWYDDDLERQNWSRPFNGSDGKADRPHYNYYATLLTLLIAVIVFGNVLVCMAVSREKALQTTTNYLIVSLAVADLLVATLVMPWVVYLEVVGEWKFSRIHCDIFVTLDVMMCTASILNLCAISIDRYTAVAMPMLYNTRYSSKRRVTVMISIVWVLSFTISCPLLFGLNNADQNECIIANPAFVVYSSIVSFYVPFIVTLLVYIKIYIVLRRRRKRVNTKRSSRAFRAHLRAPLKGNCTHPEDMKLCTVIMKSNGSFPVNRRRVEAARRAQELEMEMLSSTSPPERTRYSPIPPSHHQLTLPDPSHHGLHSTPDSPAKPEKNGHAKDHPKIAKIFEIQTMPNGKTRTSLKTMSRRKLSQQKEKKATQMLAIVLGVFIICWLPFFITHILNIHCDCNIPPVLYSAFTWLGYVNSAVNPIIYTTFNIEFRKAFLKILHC
In short: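 HEK293 cells stably expressing DRD2 were cultured 24 h at 37 C, then given Ro20-1724 (0.1 mM final) and compounds for 10 min at room temperature. NKH477 (200nM) was then added for 30 min. cAMP was read by HTRF.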

[18] = cAMP Responsive Elements (CRE) small molecule agonists, cell-based qHTS assay (AID 1963590)
In short: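 CRE-bla HEK 293T cells in DMEM with 10% dialyzed FBS, NEAA, pyruvate and 25 mM HEPES were plated 18 h at 37 C/5% CO2, then exposed to compounds in DMSO for 3 h before LiveBLAzer B/G FRET substrate addition.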

[19] = cAMP Responsive Elements (CRE) small molecule antagonists, cell-based qHTS assay (AID 1963591; active means well fitted inhibition curve with a large enough effect in the signal ratio in the repeat runs, not every such curve was filed as active; the % refers to the signal ratio)
In short: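 CRE-bla HEK293T cells were plated 18 h at 37 °C/5% CO2, pinned with compound in DMSO, then stimulated with NKH477 at 0.25 uM final for 3 h. LiveBLAzer B/G FRET substrate was added and plates incubated 2 h at room temperature.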

[20] = molecular target: D(2) dopamine receptor (Homo sapiens) (UniProt P14416); assay: Dopamine D2 receptor (DRD2) small molecule antagonists, cell-based qHTS assay (AID 1963595; active means well fitted inhibition curve with a large enough effect in the signal ratio in the repeat runs, with a control signal flat; the % refers to the signal ratio)
In short: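 Antagonism was scored as restored cAMP in HEK293-DRD2 cells. These cells were stimulated with 200 nM NKH477 and 12 nM quinpirole for 30 min at room temperature, in the presence of 0.1 mM Ro20-1724.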

| Structure (SMILES) | Potency [1] | Potency [2] | Potency [3] | Potency [4] | Potency [5] | Potency [6] | Potency [7] | Potency [8] | Potency [9] | Potency [10] | Potency [11] | Potency [12] | Potency [13] | Potency [14] | Potency [15] | Potency [16] | Potency [17] | Potency [18] | Potency [19] | Potency [20] |
| --- | --- | --- | --- | --- | --- | --- | --- | --- | --- | --- | --- | --- | --- | --- | --- | --- | --- | --- | --- | --- |
| C[C@]12C[C@H](O)[C@H]3[C@@H](CCC4=CC(=O)CC[C@@]43C)[C@@H]1CC[C@@H]2C(=O)CO | inactive | inactive | inactive | inactive | inactive | inactive | inactive | inactive | inactive | inactive | inactive | inactive | inactive | inactive | inactive | inactive | inactive | – | – | – |
| c1ccncc1 | inactive | inactive | inactive | inactive | inactive | inactive | inactive | inactive | inactive | inactive | inactive | – | inactive | inactive | inactive | inactive | inactive | inactive | inactive | inactive |
| CCCCC(CC)COC(=O)c1ccc(N(C)C)cc1 (stereo unspecified) | inactive | 30.8 µM (active) and 54.5 µM (active) and inactive | inactive | inactive | inactive | inactive | inactive | inactive | inactive | inactive | inactive | inactive | inactive | – | inactive | inactive | inactive | inactive | inactive | inactive |
| C=C(C)C(=O)OCC(CC)(COC(=O)C(=C)C)COC(=O)C(=C)C | inactive | inactive | inactive | inactive | inactive | inactive | inactive | inactive | inactive | inactive | inactive | inactive | – | inactive | inactive | – | inactive | – | – | inactive |
| CC1(C)CC(N)CC(C)(CN)C1 (stereo unspecified) | inactive | inactive | inactive | inactive | inactive | inactive | inactive | inactive | inactive | inactive | inactive | – | inactive | inactive | inactive | – | inactive | inactive | inactive | inactive |
| CC1(C)NC(=O)N(c2ccc([N+](=O)[O-])c(C(F)(F)F)c2)C1=O | inactive | inactive | inactive | inactive | inactive | inactive | inactive | inactive | inactive | inactive | inactive | inactive | inactive | – | inactive | inactive | inactive | inactive | inactive | inactive |
| C=Cc1ccc(C)cc1 | inactive | inactive | inactive | inactive | inactive | inactive | inactive | inactive | inactive | inactive | inactive | inactive | inactive | – | inactive | inactive | inactive | inactive | inactive | – |
| C/C=C(C)/C=C/C=C(C)C | inactive | 60.4 µM (active) and 54.5 µM (active) | inactive | inactive | inactive | inactive | inactive | inactive | inactive | inactive | inactive | inactive | inactive | inactive | inactive | inactive | inactive | inactive | inactive | inactive |
